Experimental data as given in PubChem BioAssay AID588405 (Sanford-Burnham Center for Chemical Genomics, 2011).
Out of some 360,000 compounds screened, about 6,200 (1.7%) were called active.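 Rule for the calls: active = inhibition of at least 50% at 20 µM; inactive = the rest.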 The list comes from a sample in which actives are over-represented; it also holds similar structures and randomly drawn compounds.

Assay: inhibition of PEG-3 promoter activity – cell-based, HeLa, luciferase luminescence, primary screen (AID 588405)
Settings: HeLa PEG-Prom luciferase reporter, overnight, at 20 µM, hits give high values

**Q.** With `CS(=O)(=O)N(CC(=O)N1CCCC1)Cc1ccccc1` as the molecule, how does the inhibition read?
**A.** 3.29% (inactive)

**Q.** Which inhibition does the source give for `COc1ccc(-c2nnc3n2CCCCC3)cc1` here?
**A.** 11.4% (inactive)

**Q.** Which inhibition does the source give for `CC(=O)Nc1cc(-c2ccccc2F)cn2c(-c3cccc(C(F)(F)F)c3)cnc12` here?
**A.** 25% (inactive)

**Q.** Which inhibition does the source give for `CC(C)COC(=O)C1C2C=CC3(CN(C(C)c4ccc(Br)cc4)C(=O)C13)O2` (stereo not given) here?
**A.** 6.1% (inactive)

**Q.** Which inhibition does the source give for `COC(=O)c1ccc(CN2C(=O)C(Cc3ccccc3)ON=C2c2ncccc2C)o1` (stereo not given) here?
**A.** 3.64% (inactive)

**Q.** Which inhibition does the source give for `CCCCC1S/C(=N/N=C/c2cccs2)NC1=O` (stereo not given) here?
**A.** -0.95% (inactive)

**Q.** For `Cc1cc(C)c2nc3nc(C)cc(C)c3c(N)c2c1`, which inhibition is on record?
**A.** 59.9% (active)

**Q.** With `Nc1cccc(S(=O)(=O)Nc2ccc(SC(F)F)cc2)c1` as the molecule, how does the inhibition read?
**A.** 8.83% (inactive)

**Q.** With `COc1ccc(C(N)c2csc(NC(=O)Nc3cccc(C(F)(F)F)c3)n2)cc1` (stereo not given) as the molecule, how does the inhibition read?
**A.** 96.6% (active)

**Q.** Which inhibition does the source give for `CSc1nc(N)c(C#N)c(-c2ccccc2Cl)c1C#N` here?
**A.** 53.6% (active)

**Q.** For `CC(Oc1cc2oc(=O)c3c(c2cc1Cl)CCCC3)C(=O)NCc1ccncc1` (stereo not given), which inhibition is on record?
**A.** 3.42% (inactive)

**Q.** With `CCOc1ccc(CCN2C(=O)c3cccnc3C2=O)cc1OCC` as the molecule, how does the inhibition read?
**A.** -9.6% (inactive)

**Q.** Which inhibition does the source give for `CCc1nc2ccc(C(=O)N3CCC(O)(Cc4ccccc4)CC3)cn2c1N(C)C(=O)Cc1ccccc1` here?
**A.** 4.95% (inactive)

**Q.** With `CN(C)CCNC(=O)c1ccc(Cl)c2cc3ccccc3nc12` as the molecule, how does the inhibition read?
**A.** 102% (active)

**Q.** With `COc1ccc(OC)c(Cc2nnc(CCC(=O)NC3CCCC3)o2)c1` as the molecule, how does the inhibition read?
**A.** -30.2% (inactive)

**Q.** Which inhibition does the source give for `CN(C)CC(O)COc1ccc(C(C)(C)c2ccc(OCC(O)CN(C)C)cc2)cc1` (stereo not given) here?
**A.** 77.5% (active)

**Q.** With `CC(C)OC(=O)c1ccc(NCc2cc(O)ccc2O)cc1Cl` as the molecule, how does the inhibition read?
**A.** 64% (active)

**Q.** With `COc1cccc(CNc2nc(NCc3cccs3)nc3ccsc23)c1` as the molecule, how does the inhibition read?
**A.** 57.2% (active)

**Q.** With `CC1(C(=O)Nc2ccccc2Br)CCN1C(=O)CC1CC1` (stereo not given) as the molecule, how does the inhibition read?
**A.** 3.67% (inactive)

**Q.** With `Nc1cccc(-c2cncc(N3CCN(Cc4ccccn4)CC3)n2)c1` as the molecule, how does the inhibition read?
**A.** -8.35% (inactive)

**Q.** Which inhibition does the source give for `Cc1ccccc1NC(=S)N(CCCN1CCOCC1)Cc1cccs1` here?
**A.** -3.16% (inactive)

**Q.** Which inhibition does the source give for `COc1cc(CCN=Cc2ccccc2O)c([N+](=O)[O-])cc1OC` here?
**A.** -5.6% (inactive)

**Q.** With `CC(C)(C)CC(=O)Nc1nc(C(N)Cc2ccc(C(F)(F)F)cc2)cs1` (stereo not given) as the molecule, how does the inhibition read?
**A.** 102% (active)

**Q.** Which inhibition does the source give for `COc1ccccc1N(C)S(=O)(=O)c1ccc(Cl)c(C(=O)N2CCC(C(N)=O)CC2)c1` here?
**A.** -7.62% (inactive)

**Q.** Which inhibition does the source give for `O=C(Nc1cccnc1)c1ccc(Cl)cc1[N+](=O)[O-]` here?
**A.** -0.43% (inactive)

**Q.** With `O=C(/C=C/c1ccc([N+](=O)[O-])o1)NNC(=O)c1ccc(F)cc1` as the molecule, how does the inhibition read?
**A.** 99.4% (active)

**Q.** With `CCCNC(=O)N1CCN(C(=O)NCCC)CC1` as the molecule, how does the inhibition read?
**A.** 7.21% (inactive)

**Q.** For `COc1cc(/C=N/NC(=O)c2cc(-c3ccccc3C)nc3ccccc23)cc(OC)c1O`, which inhibition is on record?
**A.** 10.1% (inactive)

**Q.** With `O=C(NC(c1ccc(-c2ccccc2)cc1)c1cnccn1)C1CCN(CCOc2ccc(Cl)cc2Cl)CC1` (stereo not given) as the molecule, how does the inhibition read?
**A.** 37.4% (inactive)

**Q.** Which inhibition does the source give for `Cc1occc1C(=O)N/N=C/c1ccc(-c2cccc([N+](=O)[O-])c2)o1` here?
**A.** -11.9% (inactive)

**Q.** Which inhibition does the source give for `Cc1ccc(-n2c(-c3ccc(Cl)cc3)n[nH]c2=S)cc1` here?
**A.** 17.7% (inactive)

**Q.** Which inhibition does the source give for `CCCCc1ccc(S(=O)(=O)NC(=O)C2(C)CCN2C(=O)c2c(C)noc2C)cc1` (stereo not given) here?
**A.** -14.9% (inactive)

**Q.** Which inhibition does the source give for `CC(C)(O)C#Cc1ccc(CNC[C@H]2O[C@@H](n3cnc4c(=O)[nH]c(N)nc43)[C@H](O)[C@@H]2O)s1` here?
**A.** 14.8% (inactive)

**Q.** Which inhibition does the source give for `COc1cccc(NC(=O)Nc2ccc(F)cc2)c1` here?
**A.** -212% (inactive)

**Q.** With `CC(C)Cn1cc(-c2cncc3nccn23)cn1` as the molecule, how does the inhibition read?
**A.** 5.62% (inactive)

**Q.** With `N#CCCN(C(=O)COC(=O)C1CCN(c2ccc(C(F)(F)F)cn2)CC1)c1ccc(F)cc1` as the molecule, how does the inhibition read?
**A.** -15.9% (inactive)

**Q.** For `O=C(c1cc(C2CCCCN2S(=O)(=O)c2ccccc2)on1)N1CCOCC1` (stereo not given), which inhibition is on record?
**A.** 1.6% (inactive)

**Q.** For `CCc1nc2c(OCc3ccc(C(F)(F)F)cc3)cccn2c1N(C)C(=O)CC(C)C`, which inhibition is on record?
**A.** 15.7% (inactive)

**Q.** With `O=C(NCC12CC3CC(C1)CC(CNC(=O)N1CCCC1)(C3)C2)N1CCCC1` as the molecule, how does the inhibition read?
**A.** 18.2% (inactive)

**Q.** Which inhibition does the source give for `Cc1cc(O)ccc1-c1cc(C(=O)NCc2cc(C(F)(F)F)cc(C(F)(F)F)c2)[nH]n1` here?
**A.** 5.2% (inactive)

**Q.** Which inhibition does the source give for `CCC(=O)N1CCCC1(C)C(=O)Nc1ccc2c(c1)CCN2C(C)=O` (stereo not given) here?
**A.** 4.54% (inactive)

**Q.** With `CNC[C@H](CC1CCCCC1)NC[C@H](NCCC1CCCC1)[C@H](C)O` as the molecule, how does the inhibition read?
**A.** 73.8% (active)

**Q.** For `O=C(CNC(c1ccccc1)c1ccccc1)Nc1ccc(F)cc1`, which inhibition is on record?
**A.** 6.17% (inactive)

**Q.** Which inhibition does the source give for `CC(C)c1cccc(-c2csc(C(O)c3ccccc3)n2)c1` (stereo not given) here?
**A.** -103% (inactive)

**Q.** With `CCCNC(=O)c1cc(C2CCCCN2S(=O)(=O)c2cn(C)cn2)on1` (stereo not given) as the molecule, how does the inhibition read?
**A.** -3.04% (inactive)

**Q.** For `CN1CCN(C(=O)c2ccc(-c3cc4nc(NCc5cccnc5)n(C)c(=O)c4s3)cc2)CC1`, which inhibition is on record?
**A.** -4.53% (inactive)

**Q.** Which inhibition does the source give for `Cc1cc(C)c2c(Cn3ccnc3)cc(=O)oc2c1` here?
**A.** 18.3% (inactive)

**Q.** With `Cc1cc(Cl)ccc1-c1nc(NCCN(C)C)nc2ccsc12` as the molecule, how does the inhibition read?
**A.** 5.65% (inactive)

**Q.** With `OC[C@@H]1CN(Cc2ccc(Cl)cc2)C[C@H](n2cnc3c(NCc4ccncc4)ncnc32)O1` as the molecule, how does the inhibition read?
**A.** 8.27% (inactive)

**Q.** Which inhibition does the source give for `COCCNc1ncnc2c1ncn2[C@H]1CN(CCN2CCOCC2)C[C@@H](CO)O1` here?
**A.** 0.57% (inactive)

**Q.** With `O=C(/C=C/[C@H]1O[C@@H](n2cnc3c(NC(=O)c4ccccc4)ncnc32)[C@H](O)[C@@H]1O)NCc1ccccc1` as the molecule, how does the inhibition read?
**A.** -2.88% (inactive)

**Q.** With `CC1CN(S(=O)(=O)c2ccc(C(=O)Nc3sccc3C(N)=O)cc2)CC(C)O1` (stereo not given) as the molecule, how does the inhibition read?
**A.** 32.5% (inactive)

**Q.** Which inhibition does the source give for `CCOCCC(=O)Nc1ccc2c(c1)c(=O)n(C)n2-c1ccc2ccccc2c1` here?
**A.** -14.8% (inactive)

**Q.** For `O=C(Nc1cccc(S(=O)(=O)N2CCOCC2)c1)C12CC3CC(CC(C3)C1)C2`, which inhibition is on record?
**A.** 13.8% (inactive)

**Q.** Which inhibition does the source give for `CN(C)CCNC(=O)c1cccc(-c2cnc3c(NC=O)cc(-c4cccc(C(F)(F)F)c4)cn23)c1` here?
**A.** 98.7% (active)

**Q.** Which inhibition does the source give for `COc1ccc(S(=O)(=O)N2CCCCC2)cc1NC(=O)c1cc([N+](=O)[O-])ccc1N1CCOCC1` here?
**A.** 13.5% (inactive)

**Q.** Which inhibition does the source give for `O=C(NNc1c2ccccc2nc2ccccc12)c1cc2ccccc2cc1O` here?
**A.** 74.7% (active)

**Q.** For `COc1cc(/C=C2/C(=O)ON=C2C)ccc1OCc1ccccc1F`, which inhibition is on record?
**A.** 66.5% (active)

**Q.** Which inhibition does the source give for `S=C(NN=Cc1ccccn1)Nc1ccccn1` here?
**A.** -79.6% (inactive)

**Q.** With `CC(C)C[C@H](CO)Nc1nc(N(C)c2cccc(Cl)c2)c2ncn(C(C)C)c2n1` as the molecule, how does the inhibition read?
**A.** 12.4% (inactive)
